Laboratory results published in ChEMBL document CHEMBL1157539, “Thousands of chemical starting points for antimalarial lead identification” (Nature, 2010).

Columns and labels:
Type in all cases: functional
Plasmodium falciparum [1] = test: GSK_TCMDC: Inhibition of Plasmodium falciparum 3D7 in whole red blood cells, using parasite LDH activity as an index of growth. Test compounds present at 2uM
Plasmodium falciparum [2] = test: GSK_TCMDC: Inhibition of Plasmodium falciparum Dd2 in whole red blood cells, using parasite LDH activity as an index of growth. Test compounds present at 2uM
HepG2 = test: GSK_TCMDC: Percent inhibition of human HepG2 cell line. Test compounds present at 10uM.

Compound | Inhibition (Plasmodium falciparum [1]) | Inhibition (Plasmodium falciparum [2]) | Inhibition (HepG2)
CC(C)N1CCC(N(Cc2ccc(-c3ccc(C(F)(F)F)cc3)cc2)C(=O)CCCn2c(CCc3cccc(F)c3F)nc(=O)c3ccccc32)CC1.O=C(O)C(O)C(O)C(=O)O | 89% | 60% | 45%
CCN(CCO)Cc1ccc(-c2ccc(NS(=O)(=O)c3cccc4cccnc34)cc2)cc1.O=C(O)C(F)(F)F | 92% | 16% | 25%
Cc1ccc(C(=O)Nc2ccc(Nc3ccnc4cc(-c5ccncc5)ccc34)cc2O)cc1 | 97% | 100% | 14%
CCc1cn2c3c(cc(C(=O)N[C@@H](Cc4ccccc4)[C@H](O)CNCC(C)C)cc13)N(C)S(=O)(=O)CC2 | 98% | 99% | 0%
Cl.NC1CCN(CCc2ccc(NS(=O)(=O)c3cccc4ccccc34)cc2)CC1 | 94% | 4% | 21%
COc1cc(CN2CCC(CO)(Cc3cccc(C(F)(F)F)c3)CC2)c(Cl)cc1O | 99% | 64% | 12%
COc1cc(Cc2cnc(N)nc2N)c2ccsc2c1OC.Cl | 92% | 4% | 5%
CNS(=O)(=O)Cc1ccc(Nc2nccc(Nc3cccc4c3cnn4C(=O)Nc3ccccc3)n2)cc1 | 89% | 5% | 45%
Cc1[nH]c(C)c(-c2ccc(-c3cc(C(F)(F)F)cc(C(F)(F)F)c3)nc2)c(=O)c1Br | 98% | 96% | 18%
COC(=O)c1cccc(CNCc2cccc(-c3ccc(-c4nc5cccc(C)c5[nH]4)cc3)c2)c1.O=C(O)C(F)(F)F | 100% | 52% | 3%
COc1cccc(OC)c1CN1CCC(N(C)CCCCCCCCCN2CCC(OC(=O)Nc3ccccc3-c3ccccc3)CC2)CC1 | 98% | 98% | 100%
CCOC(=O)c1ccc(NC(=O)Nc2ccc(-c3cccc(-c4nc5ccccc5[nH]4)c3)cc2)cc1 | 100% | 99% | 94%
CCCCCCC1(C)N=C(N)N=C(N)C1c1ccc(Cl)c(Cl)c1.Cl (stereo not drawn) | 94% | 43% | 18%
O=C(O)C(F)(F)F.O=C1CCCN1CCCNCc1cccc(-c2ccc(-c3nc4cc(C(F)(F)F)ccc4[nH]3)cc2)c1 | 100% | 96% | 15%
COc1ccc(CC(=O)NC(CCCN2CCC3(CC2)OCc2ccccc23)c2ccc(Cl)c(Cl)c2)cc1 (stereo not drawn) | 83% | 53% | 40%
Cl.Nc1ccnc2ccc(OCCCCCCc3ccccc3)cc12 | 100% | 99% | 96%

Compound | Inhibition (Plasmodium falciparum [1]) | Inhibition (Plasmodium falciparum [2]) | Inhibition (HepG2)
CN(Cc1cccc(O)c1)C1CCN(c2cc(NC(=O)c3ccc(F)cc3)ccn2)C1.O=C(O)C(F)(F)F (stereo not drawn) | 91% | 6% | 5%
COc1ccc(NC(=O)c2ccc(-c3nc(-c4ccccc4)cs3)cc2)cc1N1CCN(C)CC1.O=C(O)C(=O)O | 93% | 13% | 17%
CCn1c(-c2nonc2N)nc2c(Cl)ncc(O[C@H](CCN)c3ccccc3F)c21.Cl | 96% | 88% | 15%
CCCC(=O)Nc1ccc(OCCCN(Cc2ccccc2OC(F)(F)F)c2ccc(C#N)c(C(F)(F)F)c2)cc1 | 94% | 95% | 0%
O=C(Nc1ccc(OC2CCN(Cc3ccccc3)C2)c(Cl)c1)c1ccc(F)cc1.O=C(O)C(F)(F)F (stereo not drawn) | 90% | 87% | 7%
Cn1cc(C(=O)Nc2cccc(-c3cccc(-c4nc5cc(F)ccc5[nH]4)c3)c2)n(C)c1=O | 98% | 50% | 15%
Cc1ccc(F)c(OC2CCN(c3ccc(C(=O)NC4CC4)cn3)CC2)c1 | 92% | 72% | 10%
O=C(NCCSCc1c(F)cccc1Cl)c1cnc2c(c1)nc(-c1c[nH]c(-c3ccccc3)n1)n2CCc1c[nH]cn1 | 93% | 45% | 10%
N=C(N)c1ccc(Oc2ccc(C(=N)N)cc2)cc1.O=S(=O)(O)CCO | 92% | 85% | 18%
CN1CCN(CCCCNc2c3ccccc3nc3ccccc23)CC1 | 100% | 0% | 37%
C=CC[C@@H](C(=O)OCC)[C@@H]1[C@@H](N(CC=C)C(=O)OC(C)(C)C)CCN1C(=O)OCc1ccccc1 | 92% | 68% | 2%
NCCCNc1ccnc2cc(Cl)ccc12 | 100% | 25% | 14%
C[C@H]1CN(Cc2cccc(-c3cc(CNC(=O)c4cccc(CN5CCN(C/C=C/c6ccccc6)CC5)c4)ccc3F)c2)CCN1.O=C(O)C(F)(F)F | 98% | 46% | 98%
O=C(COc1ccc(Cl)c(Cl)c1)NCCCCCN1CCCN(C(=O)Nc2ccc(Cl)c(Cl)c2)CC1.O=C(O)C(F)(F)F | 93% | 7% | 29%
Cc1[nH]c(C)c(-c2ccc(-c3ccc(C#N)cc3)nc2)c(=O)c1Br | 97% | 87% | 5%
